# Several values for one entry are separate records, joined by “and”; a condition that tells them apart may be missing. Equal values may be shown once. The campaign covered roughly 420,000 compounds. About 64,000 (15%) were called active. About 27% were inconclusive and are not listed. A selection follows. Entries that show only a call come without a potency. Unmarked numbers belong to inactive results. Calls come from the whole dose curve; as a rule, active = well fitted inhibition curve with a large enough effect; inconclusive = small, poorly fitted or top-dose-only effect; inactive = flat fitted curve, though single readings scatter.
# Test: qHTS for Inhibitors of human tyrosyl-DNA phosphodiesterase 1 (TDP1): qHTS in cells in absence of CPT; note: nearly all actives have a fitted effect of over 55% in size
# Settings: DT40 Tdp1-/- hTDP1 cells, no CPT, ATP luminescence, 48 h; activity change, negative = growth inhibition: at 46.2 µM (top of the series)
# Outline: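 Camptothecin absent (DMSO only). Human TDP1-complemented DT40 knockout cells, 400 cells/well, 37 °C for minimum 48 hr; ATP measured via CellTiter-Glo, 30 min dark incubation, luminescence.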
# Potency is the fitted concentration of half-maximal effect.
Structure (SMILES),Potency,"activity change, negative = growth inhibition"
N#Cc1ccc(/C=C2\CCn3c2nc2cc(C(=O)O)ccc2c3=O)cc1,inactive,–
COc1cc(CN2CCCC(C(=O)c3ccc(SC)cc3)C2)cc(Cl)c1O (stereo unspecified),14.6 µM (active),–
CCOC(=O)c1c(N)sc2c1CCCC2=O,inactive,–
Cc1ccc(N2C(=O)SC(N(CC(=O)O)c3ccc(C)cc3)C2=O)cc1 (stereo unspecified),inactive,–
O=C1NC(=O)C(CCc2ccccc2)(c2ccccc2)N1 (stereo unspecified),inactive,–
COc1ccc(C2N=C(N)N=C(N)N2c2ccccc2)cc1OC (stereo unspecified),inactive,–
CC(C)c1c(C(=O)N/N=C/c2ccccc2C(=O)O)nnn1-c1nonc1N,inactive,–
CC(C)[C@H](NC(=O)Nc1ccc(S(N)(=O)=O)cc1)C(=O)O,inactive,–
COc1ccc(Cc2nc3ccc(C(=O)NCc4ccccc4Cl)cc3o2)cc1,16.4 µM (active),–
CC1=NNC(=O)C1CCC(=O)N/N=C\c1ccc(Cl)c(Cl)c1 (stereo unspecified),inactive,–
CC(=O)Nc1ccc(Nc2ncnc3c2nnn3Cc2ccccc2Cl)cc1,inactive,–
COC(=O)C[C@H]1C=C[C@H](NC(=O)c2ccc(F)cc2)[C@@H](CO)O1,inactive,–
Cc1ccc(NC(=O)CN2C(=O)NC(C)(c3ccc(Cl)cc3)C2=O)c(Br)c1 (stereo unspecified),inactive,–
Cc1cc(C)cc(NC(=O)Cn2c(=O)c3ccccc3n3nncc23)c1,inactive,–
CCCCCc1ccc(-c2cn(Cc3ccc4ccccc4c3)nn2)cc1,inactive,–
CCOc1ccc(C(=O)NC(=S)Nc2ccc(N3CCOCC3)c(Cl)c2)cc1[N+](=O)[O-],8.2 µM (active),–
O=C1C(=O)N(CCN2CCOCC2)C(c2ccccn2)/C1=C(/O)c1ccc(Cl)cc1 (stereo unspecified),inactive,–
O=C(CC1NCCNC1=O)Nc1ccc(Oc2ccccc2)cc1 (stereo unspecified),inactive,–
Cc1sc2ncnc(N3CCC(C(=O)NNC(=O)c4ccc(F)cc4)CC3)c2c1C,16.4 µM (active),–
Cc1ccc(NC(=O)Cc2ccc(NC(=O)N3CCCCc4ccccc43)cc2)cc1,23.1 µM (active),–
COc1cc(CNCc2ccc(OC)c3ccccc23)cc(OC)c1OC,11.6 µM (active),–
O=C(CCc1cn(Cc2ccc(F)cc2)c2ccccc12)NC1CCCCC1,inactive,–
COc1ccc(NS(=O)(=O)c2cc(NC(=O)/C=C/c3cc(OC)c(OC)c(OC)c3)ccc2N2CCCCC2)cc1,inactive,–
COC(=O)c1sccc1NC(=O)CCC1CCCC1,inactive,–
O=C(Nc1cc(S(=O)(=O)N2CCOCC2)ccc1OCC(F)(F)F)c1ccc(N2CCCC2=O)cc1,inactive,–
Cc1cc(NS(=O)(=O)c2ccc3oc(=O)c4ncn(C)c4c3c2)ccc1Br,inactive,–

Structure (SMILES),Potency,"activity change, negative = growth inhibition"
Cc1cc(C)cc(NS(=O)(=O)c2ccc3[nH]cc(C(=O)N4CCCCC4)c(=O)c3c2)c1,inactive,–
CC(=O)NC(CC(=O)Nc1nccs1)c1ccccc1 (stereo unspecified),inactive,–
CN(Cc1ccco1)S(=O)(=O)c1nnc(NC(=O)c2ccccc2)s1,inactive,–
Cc1ccc(C(C(=O)NC2CCCC2)N(Cc2ccco2)C(=O)CCC(=O)Nc2ccccn2)cc1 (stereo unspecified),16.4 µM (active),–
CCOc1ccc(C(CC(=O)O)n2cnnn2)cc1OC (stereo unspecified),inactive,–
CCOC(=O)CN(Cc1ccc(OC)c(OC)c1)S(=O)(=O)c1ccc(OC)cc1,inactive,–
O=C(NC1CCCC1)C1CCN(C(=O)Nc2cccc(Cl)c2)CC1,inactive,–
Cn1c2ccccc2n2c(=O)c(=O)n(CC(=O)c3ccc(F)cc3)nc12,inactive,–
CC(C)C1=CC2=CC[C@H]3[C@](C)(C(=O)O)CCC[C@]3(C)C2CC1 (stereo partly specified),–,3.41% [at 9.04 µM]
CCCCCC1CC(COc2ccccc2)OC1=O (stereo unspecified),inactive,–
CC(C)=CC(=O)Nc1nnc(-c2ccc(F)cc2)s1,inactive,–
CCCNC(=O)c1cc(C2CCCCN2C(=O)OC)on1 (stereo unspecified),inactive,–
OCCN1CCN(c2nnc(-c3ccccc3)c3ccccc23)CC1,inactive,–
Cc1nc(-c2ccc(F)cc2)c(CC(=O)Nc2cccc(S(=O)(=O)N3CCOCC3)c2)s1,inactive,–
O=C(O)CCCCC(=O)O,inactive,–
CCOC(=O)c1ccc2c(c1)nc(SCC(=O)NC(C)C)n2CC,inactive,–
CCCC/C(C)=N/NC(=O)NC1CCCCC1,inactive,–
O=C(NC1CCN(Cc2ccccc2)CC1)c1ccccc1F,inactive,–
Cc1cc2cc(CN(Cc3cccs3)Cc3nnnn3CC3CCCO3)c(=O)[nH]c2cc1C (stereo unspecified),20.6 µM (active),–
COc1ccc(OCC(=O)OCC(=O)Nc2ccc(S(=O)(=O)N3CCCCC3)cc2)cc1,inactive,–
Cc1ccc(SCC(=O)c2sc(-c3ccccc3)nc2C)cc1,inactive,–
Cc1c(OC(C)C(=O)NCC2CCC(C(=O)O)CC2)ccc2c1oc(=O)c1ccccc12 (stereo unspecified),inactive,–
COc1ccccc1NC(=O)/C=C/C(=O)O,inactive,–
CCOC(=O)c1c(SCC(=O)Nc2cccc(C)c2C)nc(=O)[nH]c1C,inactive,–
CN(C)S(=O)(=O)c1ccc(N/C=C(\[N+](=O)[O-])S(=O)(=O)c2ccccc2)cc1,inactive,–
CC1CCCCN1CC(=O)NCc1ccc2c(c1)OCO2 (stereo unspecified),inactive,–

Structure (SMILES),Potency,"activity change, negative = growth inhibition"
CCOc1ccc(NC(=O)CCS(=O)(=O)c2cccc3nsnc23)cc1,inactive,–
COc1cc(OC)cc(C(=O)Nc2ncc3c(n2)CC(C)(C)CC3=O)c1,inactive,–
Cc1ccc(S(=O)(=O)N2CCN(C(=O)COC(=O)CNC(=O)c3ccc(C(C)(C)C)cc3)CC2)c(C)c1,inactive,–
O=C(O)C1CCCN1S(=O)(=O)c1ccc(Br)cc1 (stereo unspecified),inactive,–
CC1(C)CC(=O)C2=C(C1)Nc1cc(C(=O)c3ccccc3)ccc1NC2c1ccccn1 (stereo unspecified),inactive,–
Cc1ccc(NC(=O)C2CCCN2S(=O)(=O)c2cccc3cccnc23)c(C)c1 (stereo unspecified),18.4 µM (active) and 16.4 µM (active),–
COc1ccc(Cl)cc1NS(=O)(=O)c1cccc(C(=O)NCC2CCCO2)c1 (stereo unspecified),inactive,–
CCOC(=O)/C(C#N)=C/c1cn(CCC(=O)O)nc1-c1ccc(Br)cc1,inactive,–
CN(CC(=O)Nc1c(Cl)cccc1Cl)C(=O)c1ccncc1,inactive,–
CCN1CCN(C(C(=O)NC2CCCC2)c2cc3c(cc2[N+](=O)[O-])OCO3)CC1 (stereo unspecified),inactive,–
Cc1cc(C)cc(NC(=O)Cn2cnc3c(nnn3Cc3ccc(F)cc3)c2=O)c1,inactive,–
Nc1c(-c2ccc(F)cc2)cnn1C1CCS(=O)(=O)C1 (stereo unspecified),inactive,–
COc1cc(C(=S)NC2CCCCC2)ccc1O,inactive,–
O=C(O)c1cnn2c(C(F)(F)F)cc(-c3ccccc3)nc12,inactive,–
COc1ccccc1NC(=O)C1=C(C)Nc2nnnn2C1c1cccc(Br)c1 (stereo unspecified),inactive,–
COc1ccc(CCNC(=O)CN(c2ccccc2)S(C)(=O)=O)cc1,inactive,–
O=C(N/N=C/c1ccc(Br)o1)c1cncc(Br)c1,inactive,–
COC(=O)c1c(C)cc(O)c(C)c1O,inactive,–
COc1ccccc1C(c1nnnn1CC1CCCO1)N1CCN(c2ccccc2)CC1 (stereo unspecified),inactive,–
Cc1ccc(S(=O)(=O)N2CCCC2C(=O)OCc2nc3sc(C)c(C)c3c(=O)[nH]2)cc1 (stereo unspecified),inactive,–
Clc1nc(NC2CCCC2)nc(N2CCOCC2)n1,inactive,–
CC(=O)c1ccc(Nc2nc(C(N)c3ccccc3Cl)cs2)cc1 (stereo unspecified),11.6 µM (active),–
COc1cc(OC)cc(-c2sc3ccc(OC)cc3c2-c2ccc3cc[nH]c3c2)c1,inactive,–
COCCNc1cc(-c2c(C)noc2C)ncn1,inactive,–
Cn1cccc1/C=N/NC(=O)c1ccc(OC(F)(F)C(F)F)cc1,inactive,–
Cc1ccnc(SCCn2c(Br)nc3c2c(=O)[nH]c(=O)n3C)n1,inactive,–

Structure (SMILES),Potency,"activity change, negative = growth inhibition"
c1coc(CNc2ncnc3ccccc23)c1,12.6 µM (active) and 5.17 µM (active),–
O=C(NCc1nnc(SCC(=O)N2CCCc3ccccc32)o1)c1ccccc1F,inactive,–
C#CCN1C(=O)C(O)(CC(=O)c2cc(OC)ccc2OC)c2ccccc21 (stereo unspecified),16.4 µM (active),–
CC(=O)c1c(-c2ccccc2)c2ccccc2[nH]c1=O,inactive,–
CCOc1ccc(CCNC(=O)COC(=O)c2ccc(F)c(S(=O)(=O)N3CCOCC3)c2)cc1OCC,inactive,–
OC1CN=C2Sc3ccccc3N2C1 (stereo unspecified),inactive,–
O=[N+]([O-])c1ccccc1/C=C/CN1CCCC(CO)C1 (stereo unspecified),inactive,–
Brc1ccc(-c2noc(-c3ccccc3)n2)o1,inactive,–
COCCn1c(SCC(=O)Nc2ccccc2F)nc2c(c1=O)SCC2,inactive,–
Cc1ccccc1NC(=O)NC1(C(=O)N2CCCC2)CCCCC1,inactive,–
CCOc1ccc(CCNC(=O)c2ccc3c(c2)sc2nc(-c4ccc(F)cc4)cn23)cc1OCC,5.8 µM (active),–
O=C(Nc1cccc(F)c1)N1C2CCC1CC(O)(c1cccnc1)C2 (stereo unspecified),inactive,–
Cc1c(C(=O)NCC2CC2)sc(=O)n1Cc1cccc(F)c1,inactive,–
Cc1cccc(NC(=S)N2CCC(C(=O)c3ccc(F)cc3)CC2)c1,13 µM (active),–
C[C@@H]1CN([C@@H](C)CO)S(=O)(=O)c2ccc(C#Cc3cccc(F)c3)cc2O[C@H]1CN(C)S(=O)(=O)c1cn(C)cn1,23.1 µM (active),–
Cc1ccc(NC(=O)NCC(c2cccnc2)N2CCOCC2)cc1 (stereo unspecified),inactive,–
CCN(CC)c1ccc(C2C(C(N)=O)=C(C)Nc3nc(SCc4ccccc4)nn32)cc1 (stereo unspecified),inactive,–
CC1Cc2cc(S(=O)(=O)CCC(=O)Nc3ccc(F)c(Cl)c3)ccc2N1C(=O)C1CC1 (stereo unspecified),10.3 µM (active),–
COc1ccc(Sc2ccc(NC(=O)c3cccc(Cl)c3)cc2C#N)cc1,23.1 µM (active),–
Cc1ccc(S(=O)(=O)N(CC(O)CN2C(=O)NC(C)(C)C2=O)c2cccc([N+](=O)[O-])c2)cc1 (stereo unspecified),inactive,–
CC(=O)c1ccc(NC(=O)CCc2nc(-c3ccc(C)cc3)no2)cc1,16.4 µM (active),–
COCCNc1nnc(SCC(=O)NNC(=O)c2ccco2)s1,inactive,–
CCc1cccc(NC(=O)CCNS(=O)(=O)c2cccc3nonc23)c1,inactive,–

# Source: PubChem BioAssay AID686978 (National Center for Advancing Translational Sciences (NCATS), 2013)
